{"source": "PubChem BioAssay (NCATS)", "key": {"[1]": {"system": "Zika virus NS2B-NS3 protease", "experiment": "Primary screen GU AMC qHTS for Zika virus inhibitors (AID 1347154); also: nearly all actives have a fitted effect of over 70% in size", "outline": "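Fluorogenic AMC-substrate cleavage by noncovalent NS2B-NS3 protease complex (25 nM, pH 8.0 Tris buffer with Tween 20) followed for 15 minutes at room temperature (~20% conversion). Percent inhibition from ex340/em450 signal change, fitted by 4-parameter Hill equation.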"}, "[2]": {"system": "Zika virus NS2B-NS3 protease (unlinked complex)", "experiment": "Primary screen GU Rhodamine qHTS for Zika virus inhibitors: Unlinked NS2B-NS3 protease assay (AID 1347159); also: nearly all actives have a fitted effect of over 60% in size", "outline": "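Percent inhibition came from the 15-min rise in Rhodamine110 fluorescence (1.5 microM substrate, ~15% conversion), normalized to no-inhibitor and no-enzyme wells and Hill-fitted. Unlinked protease, 25 nM, pH 8.0 Tris buffer; compounds up to 114 microM, 15-min preincubation.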"}, "[3]": {"system": "Zika virus NS2B-NS3 protease (linked construct)", "experiment": "Primary screen NINDS Rhodamine qHTS for Zika virus inhibitors (AID 1347160); also: nearly all actives have a fitted effect of over 55% in size", "settings": "outcome: at 57.1 µM (top of the series)", "outline": "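Rhodamine110-peptide cleavage (1.5 µM substrate) by 25 nM linked NS2B-NS3 enzyme at pH 8.0 (Tris, Tween 20), after 15 min RT preincubation with compounds; 15-min fluorescence change normalized to controls and Hill-fitted.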"}, "[4]": {"molecular_target": "Lysine-specific demethylase 5B (Homo sapiens) (UniProt Q9UGL1)", "sequence (Q9UGL1 whole entry, looked up)": "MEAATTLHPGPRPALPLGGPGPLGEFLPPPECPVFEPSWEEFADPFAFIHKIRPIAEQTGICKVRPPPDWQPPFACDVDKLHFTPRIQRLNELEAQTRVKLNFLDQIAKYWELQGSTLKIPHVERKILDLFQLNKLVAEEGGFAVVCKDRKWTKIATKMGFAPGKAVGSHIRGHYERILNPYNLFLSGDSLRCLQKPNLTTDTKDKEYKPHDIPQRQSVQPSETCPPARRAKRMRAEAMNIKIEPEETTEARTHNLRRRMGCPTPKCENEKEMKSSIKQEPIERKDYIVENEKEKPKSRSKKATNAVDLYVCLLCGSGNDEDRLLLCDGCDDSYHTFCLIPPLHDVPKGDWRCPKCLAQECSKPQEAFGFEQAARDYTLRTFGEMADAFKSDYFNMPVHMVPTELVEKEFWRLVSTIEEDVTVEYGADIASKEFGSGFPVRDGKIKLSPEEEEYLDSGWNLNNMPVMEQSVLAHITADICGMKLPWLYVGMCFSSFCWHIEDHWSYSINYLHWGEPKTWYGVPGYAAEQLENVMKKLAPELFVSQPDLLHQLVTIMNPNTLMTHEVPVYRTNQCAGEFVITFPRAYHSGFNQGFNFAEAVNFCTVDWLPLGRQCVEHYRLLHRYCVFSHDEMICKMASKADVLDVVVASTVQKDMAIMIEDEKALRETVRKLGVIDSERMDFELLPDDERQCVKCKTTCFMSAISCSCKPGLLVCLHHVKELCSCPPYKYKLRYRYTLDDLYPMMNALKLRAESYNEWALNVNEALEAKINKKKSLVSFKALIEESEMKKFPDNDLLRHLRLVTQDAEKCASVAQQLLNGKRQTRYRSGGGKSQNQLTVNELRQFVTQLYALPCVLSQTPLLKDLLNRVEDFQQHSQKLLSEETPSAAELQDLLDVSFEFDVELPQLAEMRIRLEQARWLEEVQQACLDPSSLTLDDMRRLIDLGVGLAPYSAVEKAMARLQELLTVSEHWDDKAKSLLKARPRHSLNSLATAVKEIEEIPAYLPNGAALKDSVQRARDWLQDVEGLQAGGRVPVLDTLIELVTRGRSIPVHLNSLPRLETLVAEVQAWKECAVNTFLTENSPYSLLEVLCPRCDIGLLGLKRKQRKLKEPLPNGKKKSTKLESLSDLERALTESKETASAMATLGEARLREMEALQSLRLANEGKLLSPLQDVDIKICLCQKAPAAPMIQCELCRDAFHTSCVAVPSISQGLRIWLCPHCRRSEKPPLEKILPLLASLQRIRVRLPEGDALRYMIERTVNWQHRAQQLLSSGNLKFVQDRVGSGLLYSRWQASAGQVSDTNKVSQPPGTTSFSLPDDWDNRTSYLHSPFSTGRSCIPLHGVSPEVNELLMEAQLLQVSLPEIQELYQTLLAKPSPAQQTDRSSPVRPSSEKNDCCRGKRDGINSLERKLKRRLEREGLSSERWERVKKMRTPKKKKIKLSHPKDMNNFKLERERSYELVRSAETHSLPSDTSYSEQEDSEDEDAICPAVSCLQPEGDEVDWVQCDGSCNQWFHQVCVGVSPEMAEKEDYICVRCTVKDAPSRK", "experiment": "Optimization screen for KDM5B Histone Demethylases FDH coupled qHTS against the LOPAC library (AID 1347166)", "outline": "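KDM5BDeltaAP (200nM final) in 50mM HEPES pH 7.5, 0.01% Tween-20 was preincubated with compound for 10 min at room temperature. A substrate mix of 12.5uM H3K4Me3, 25uM a-ketoglutarate, ascorbate, Fe2+, NAD+ and formaldehyde dehydrogenase was then added. NADH fluorescence (340/450 nm) was read initially and after 30 min.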"}}, "note": "Inconclusive results are not listed. Entries that show only a call come without a potency. Active and inactive are the calls of the source. Calls follow the shape of the dose curve; as a rule, active = well fitted curve in the direction sought with a large enough effect; inconclusive = small, poorly fitted or top-dose-only effect, or another doubt; inactive = no such curve, though single readings can be large; an effect the other way counts as inactive or inconclusive."}
{"smiles": "CCS(=O)(=O)C(C)(C)S(=O)(=O)CC", "values": [{"measurement": "Potency", "setting": "[1]", "result": "inactive"}]}
{"smiles": "CCCOC(=O)Cc1ccc(OCC(=O)N(CC)CC)c(OC)c1", "values": [{"measurement": "outcome", "setting": "[2]", "result": "inactive"}]}
{"smiles": "COc1ccc2c(C(=O)c3ccc(Cl)cc3)c(C)n(CC(=O)O)c2c1", "values": [{"measurement": "outcome", "setting": "[2]", "result": "inactive"}, {"measurement": "outcome", "setting": "[3]", "result": "inactive"}]}
{"smiles": "CCCC(C)C1(CC)C(=O)N=C(S)NC1=O", "note": "(stereo not drawn)", "values": [{"measurement": "Potency", "setting": "[1]", "result": "inactive"}]}
{"smiles": "CCCCCCCCCCCC[N+](C)(C)CCOc1ccccc1", "values": [{"measurement": "Potency", "setting": "[1]", "result": "inactive"}]}
{"smiles": "COc1cc(C[C@@H](C)N)c(OC)cc1C", "values": [{"measurement": "Potency", "setting": "[1]", "result": "inactive"}]}
{"smiles": "COc1ccc(C(=O)N2CCCC2=O)cc1", "values": [{"measurement": "outcome", "setting": "[4]", "result": "inactive"}]}
{"smiles": "COP(=O)(OC)OC=C(Cl)Cl", "values": [{"measurement": "Potency", "setting": "[1]", "result": "inactive"}]}
{"smiles": "COc1cc(CC#N)cc(OC)c1OC", "values": [{"measurement": "Potency", "setting": "[1]", "result": "inactive"}]}
{"smiles": "O=C(O)CCCCCCNC1c2ccccc2CCc2ccccc21", "values": [{"measurement": "outcome", "setting": "[2]", "result": "inactive"}, {"measurement": "outcome", "setting": "[3]", "result": "inactive"}]}
{"smiles": "CCCC[N+]1(C)[C@@H]2CC(OC(=O)[C@H](CO)c3ccccc3)C[C@H]1[C@@H]1O[C@@H]12", "note": "(stereo partly drawn)", "values": [{"measurement": "Potency", "setting": "[1]", "result": "inactive"}, {"measurement": "outcome", "setting": "[2]", "result": "inactive"}, {"measurement": "outcome", "setting": "[3]", "result": "inactive"}]}
{"smiles": "CC1Sc2c(C(=O)O)c(=O)c3cc(F)c(N4CCNCC4)cc3n21", "note": "(stereo not drawn)", "values": [{"measurement": "Potency", "setting": "[1]", "result": "inactive"}]}
{"smiles": "C[C@]12CC[C@H]3[C@@H](CCC4=CC(=O)CC[C@@]43C)[C@@H]1CC[C@@H]2C(=O)O", "values": [{"measurement": "Potency", "setting": "[1]", "result": "inactive"}]}
{"smiles": "CCOC(=O)c1ncn2c1CN(C)C(=O)c1c(I)cccc1-2", "values": [{"measurement": "outcome", "setting": "[2]", "result": "inactive"}, {"measurement": "outcome", "setting": "[3]", "result": "inactive"}]}
{"smiles": "CC1COC2(c3ccccc3Cl)c3cc(Cl)ccc3NC(=O)CN12", "note": "(stereo not drawn)", "values": [{"measurement": "Potency", "setting": "[1]", "result": "inactive"}]}
{"smiles": "O=C(O)Cc1ccccc1", "values": [{"measurement": "Potency", "setting": "[1]", "result": "inactive"}]}
{"smiles": "Cc1ccc([N+](=O)[O-])[c]2c1[O][Hg]2", "values": [{"measurement": "Potency", "setting": "[1]", "result": "inactive"}]}
{"smiles": "CCN(Cc1ccc(Cl)nc1)/C(=C/[N+](=O)[O-])NC", "values": [{"measurement": "Potency", "setting": "[1]", "result": "inactive"}]}
{"smiles": "O=C(N[C@H]1N=C(c2ccccc2F)c2cccc3c2N(CC3)C1=O)c1cc2ccccc2[nH]1", "values": [{"measurement": "Potency", "setting": "[1]", "result": "inactive"}, {"measurement": "outcome", "setting": "[2]", "result": "inactive"}, {"measurement": "outcome", "setting": "[3]", "result": "inactive"}]}
{"smiles": "OC(O)C(Cl)(Cl)Cl", "values": [{"measurement": "Potency", "setting": "[1]", "result": "inactive"}]}
{"smiles": "CCC1(c2cccc(O)c2)CCCCN(C)C1", "note": "(stereo not drawn)", "values": [{"measurement": "Potency", "setting": "[1]", "result": "inactive"}]}
{"smiles": "C[N+]1(CCC(C(N)=O)(c2ccccc2)c2ccccc2)CCCCC1", "values": [{"measurement": "Potency", "setting": "[1]", "result": "inactive"}]}
{"smiles": "CC#C[C@]1(O)CC[C@H]2[C@@H]3C[C@H](C)C4=CC(=O)CC[C@]4(C)[C@H]3CC[C@@]21C", "values": [{"measurement": "Potency", "setting": "[1]", "result": "inactive"}]}
{"smiles": "CCOC(=O)C1(c2ccccc2)CCN(CCc2ccc(N)cc2)CC1", "values": [{"measurement": "Potency", "setting": "[1]", "result": "inactive"}]}
{"smiles": "COC(=O)C1=CCCN(C)C1", "values": [{"measurement": "Potency", "setting": "[1]", "result": "inactive"}, {"measurement": "outcome", "setting": "[4]", "result": "inactive"}]}
{"smiles": "CCOC(=O)c1cncn1C(C)c1ccccc1", "note": "(stereo not drawn)", "values": [{"measurement": "outcome", "setting": "[2]", "result": "inactive"}, {"measurement": "outcome", "setting": "[3]", "result": "inactive"}]}
{"smiles": "O=C(N[C@@H]1N=C(c2ccccc2F)c2cccc3c2N(CC3)C1=O)c1cc2ccccc2[nH]1", "values": [{"measurement": "outcome", "setting": "[2]", "result": "inactive"}]}
{"smiles": "O=C(O)c1nn(Cc2ccc(Cl)cc2Cl)c2ccccc12", "values": [{"measurement": "Potency", "setting": "[1]", "result": "inactive"}, {"measurement": "outcome", "setting": "[4]", "result": "inactive"}]}
